ELG1 genotoxic: qHTS screen for small molecules that induce genotoxicity in human embryonic kidney (HEK293T) cells expressing luciferase-tagged ELG1 | HEK293T ELG1-luciferase reporter, luminescence, 16 h | Potency, µM (top dose mostly 46 µM), usual class: activators | 1.3% of 330,000 active; note: nearly all actives have a fitted effect of over 60% in size
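Quantitative HTS format in 1536-well plates. HEK293T ELG1-luciferase reporter cells receive test compound and are incubated 16 hr at 37 °C, 5% CO2; ONE-Glo added, 30 min room temperature, then luminescence read.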
Rab9 prom act: qHTS Assay for Rab9 Promoter Activators; Potency, µM (titrated, usually from 9.22 µM), usual class: activators; 2.8% of 320,000 active; Huh7 Rab9 promoter-luciferase reporter, luminescence, 24 h; AID 485297, 2010; note: nearly all actives have a fitted effect of over 60% in size
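Measured in stably transfected Huh7 cells bearing a Rab9 promoter–luciferase construct: 24 h compound treatment at 37 °C, followed by luminescence detection.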
FLuc modulator: qHTS profiling assay for firefly luciferase inhibitor/activator using purifed enzyme and Km concentrations of substrates (counterscreen for miR-21 project); Luciferin 4-monooxygenase (Photinus pyralis), P08659; purified FLuc, Km substrates, luminescence inhibition; Potency, µM (titrated, usually from 57.5 µM), actives largely listed as inhibitors; 6.9% of 360,000 active; note: nearly all actives have a fitted effect of over 55% in size
Target sequence (P08659 whole entry, looked up): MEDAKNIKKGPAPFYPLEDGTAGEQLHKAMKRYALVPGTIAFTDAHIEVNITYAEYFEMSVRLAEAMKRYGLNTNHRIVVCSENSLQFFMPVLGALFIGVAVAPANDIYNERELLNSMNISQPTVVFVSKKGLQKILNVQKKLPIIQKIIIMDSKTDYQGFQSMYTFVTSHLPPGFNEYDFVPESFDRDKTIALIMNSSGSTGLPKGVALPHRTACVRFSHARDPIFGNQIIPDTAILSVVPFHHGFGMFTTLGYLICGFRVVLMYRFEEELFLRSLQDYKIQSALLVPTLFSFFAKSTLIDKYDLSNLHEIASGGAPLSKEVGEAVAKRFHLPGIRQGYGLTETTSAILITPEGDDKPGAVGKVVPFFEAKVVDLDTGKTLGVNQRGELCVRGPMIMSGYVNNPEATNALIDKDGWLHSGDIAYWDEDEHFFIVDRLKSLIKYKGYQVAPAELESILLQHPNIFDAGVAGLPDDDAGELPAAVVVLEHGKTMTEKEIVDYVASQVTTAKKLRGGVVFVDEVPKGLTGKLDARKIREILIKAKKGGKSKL
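Purified P. pyralis luciferase (10nM final) with 10uM D-luciferin and 10uM ATP (Km levels) in 50mM Tris acetate pH 7.5, 10mM Mg acetate, 0.01% Tween-20, 0.05% BSA; qHTS 6-point titration, ~60 µM downward; luminescence read.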
ELG1 repair inh: qHTS screen for small molecules that inhibit ELG1-dependent DNA repair in human embryonic kidney (HEK293T) cells expressing luciferase-tagged ELG1 | HEK293T ELG1-luciferase reporter, luminescence, 16 h; DNA damage induced by 5-fluorouridine | AID 504467, 2011 | 2.3% of 330,000 active | Potency, µM (doses to about 46.1 µM), most hits filed as inhibitors; note: nearly all actives have a fitted effect of over 55% in size
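5-Fluorouridine DNA damage + compound/DMSO, 2,000 cells/well, 16 h, 37 °C/5% CO2. ONE-Glo, 30 min RT, luminescence. Readout = decrease in reporter signal.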
NPC1 promoter act: qHTS Assay for NPC1 Promoter Activators. 2.4% of 320,000 active. Huh7 NPC1 promoter luciferase reporter, 24 h. AID 485313, 2010. Potency, µM (highest dose often 9.22 µM), most hits filed as activators; note: nearly all actives have a fitted effect of over 60% in size
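Luciferase expression driven by the NPC1 promoter was measured in stably transfected Huh7 cells after a 24 h compound incubation, using a luciferase reagent and a luminescence read.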
SMN2 splice enh: qHTS Assay for Enhancers of SMN2 Splice Variant Expression; Potency, µM (highest dose often 46.1 µM), actives largely listed as activators; 2.8% of 210,000 active; HEK293 SMN2-luciferase splicing reporter, luminescence, 30-36 h; note: nearly all actives have a fitted effect of over 55% in size
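HEK293 cells carry an SMN2 minigene-luciferase reporter in which exon 7 inclusion puts luciferase in frame. Cells were seeded at 2000 cells/well, attached for 10-12 hours, then exposed to compounds for 30-36 hours at 37C before ONE-Glo luminescence.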
Of the large screens only hits and unclear results are named; the others gave an inactive call. Compounds with a hit are over-represented: about 9.4% of the library has one in this group of screens. Calls come from the whole dose curve; as a rule, active = well fitted curve in the direction sought with a large enough effect; inconclusive = small, poorly fitted or top-dose-only effect, or another doubt; inactive = no such curve, though single readings can be large; an effect the other way counts as inactive or inconclusive.

Cc1c(CCC(=O)NCC(=O)NCC(=O)O)c(=O)oc2cc3oc4c(c3cc12)CCCC4	FLuc modulator 21µM (no result: SMN2 splice enh)
N/C(=N\OC(=O)COc1ccc(Br)cc1Cl)c1ccncc1	ELG1 genotoxic inconclusive, Rab9 prom act 3.5µM, FLuc modulator 6.7µM, ELG1 repair inh inconclusive, NPC1 promoter act 3.5µM, SMN2 splice enh 11µM
CC(=O)Nc1ccc2nc(NC(=O)c3cccnc3)sc2c1	Rab9 prom act inconclusive, FLuc modulator 12µM, ELG1 repair inh inconclusive, NPC1 promoter act inconclusive (no result: SMN2 splice enh)
C/C=C\C=C\C(=O)N1CC2(CC(c3cccc(NC(=O)CC(c4ccccc4)c4ccccc4)c3)=NO2)C[C@H]1C(N)=O (some centres undefined)	none (no result: SMN2 splice enh)
COC(=O)c1sc(-c2ccc(C(C)(C)C)cc2)cc1NC(=O)CSCC(=O)O	FLuc modulator 3.4µM (no result: SMN2 splice enh)
COc1ccc(C(=O)Nc2nnc(-c3cccs3)s2)cc1	ELG1 genotoxic 0.517µM, Rab9 prom act 0.794µM, FLuc modulator 1.2µM, ELG1 repair inh inconclusive, NPC1 promoter act 1µM, SMN2 splice enh 7.08µM
Fc1ccc(-n2nnc(-c3ccccc3)n2)cc1	none (no result: SMN2 splice enh)
COCCn1c(=O)c(-c2cccs2)nc2cnc(Oc3ccc(OC)cc3)nc21	none (no result: ELG1 genotoxic, Rab9 prom act, FLuc modulator, ELG1 repair inh, NPC1 promoter act)
CCCN1C(=O)c2cc(C(=O)O)ccc2C1O (centres undefined)	none
CC(C)OC(=O)c1cn(-c2ccccc2)nc1-c1ccc2c(c1)OCCO2	ELG1 repair inh 23.1µM
O=C(CSC1=NCCS1)Nc1ccc(F)cc1	none (no result: SMN2 splice enh)
Cc1cc(=O)n(-c2ccc3ccccc3n2)[nH]1	ELG1 genotoxic inconclusive, FLuc modulator inconclusive, ELG1 repair inh inconclusive
NC(=O)C1CCN(c2nc(-c3cccc(Cl)c3)cs2)CC1	Rab9 prom act inconclusive, FLuc modulator inconclusive, ELG1 repair inh inconclusive (no result: SMN2 splice enh)
CC(C)(C)c1ccc(-c2noc(-c3ccc4c(c3)CCO4)n2)cc1	ELG1 genotoxic inconclusive, FLuc modulator 8.49µM, ELG1 repair inh inconclusive, NPC1 promoter act inconclusive (no result: SMN2 splice enh)
O=C(Nc1ccccc1-c1ccccc1)c1cnccn1	FLuc modulator inconclusive, ELG1 repair inh inconclusive
O=C(/C=C/c1cccs1)NC(=S)Nc1ccccc1	Rab9 prom act inconclusive, FLuc modulator 26.9µM, ELG1 repair inh inconclusive
C/C(N)=C(/C#N)C(=O)CSc1nc2ccccc2[nH]1	ELG1 genotoxic 20.6µM, Rab9 prom act inconclusive, FLuc modulator 21.3µM, ELG1 repair inh inconclusive, NPC1 promoter act inconclusive, SMN2 splice enh inconclusive
O=C(NCCc1ccccc1)c1cnc2sccn2c1=O	ELG1 genotoxic inconclusive, Rab9 prom act 3.5µM, FLuc modulator 17µM, ELG1 repair inh inconclusive, NPC1 promoter act inconclusive, SMN2 splice enh 13µM
CCOC(=O)c1cnc2c(ccc3ccccc32)c1Nc1ccc(C(C)=O)cc1	none (no result: ELG1 genotoxic, Rab9 prom act, ELG1 repair inh, NPC1 promoter act)
COc1ccc2[nH]cc(CCNC(=O)c3cnn(-c4ccc(C)cc4)c3C3CCN(C(=O)OC(C)(C)C)CC3)c2c1	none (no result: ELG1 genotoxic, Rab9 prom act, ELG1 repair inh, NPC1 promoter act, SMN2 splice enh)
CCOC(=O)c1sc(Nc2nc3cc4c(cc3s2)OCO4)cc1C	Rab9 prom act inconclusive, FLuc modulator 2.69µM, ELG1 repair inh inconclusive, NPC1 promoter act inconclusive, SMN2 splice enh inconclusive
Cc1nc(NC(=O)c2ccccc2)sc1-c1csc(NCc2ccco2)n1	FLuc modulator 13µM, ELG1 repair inh 15µM
O=C(CCC(=O)N1CC2CCCN2c2ccccc21)NCc1ccc(Cl)cc1 (centres undefined)	none (no result: ELG1 genotoxic, Rab9 prom act, ELG1 repair inh, NPC1 promoter act, SMN2 splice enh)
CC1=C(C(=O)Nc2ccccc2)C(c2cccnc2)n2nc(SCc3ccccc3F)nc2N1 (centres undefined)	none (no result: ELG1 genotoxic, Rab9 prom act, ELG1 repair inh, NPC1 promoter act)
O=C(CCNC(=O)c1ccccc1Cl)Nc1cccc(S(=O)(=O)N2CCCCC2)c1	ELG1 repair inh inconclusive (no result: SMN2 splice enh)
Cc1ccc(NC(=O)Nc2ncnc3nc[nH]c23)cc1	ELG1 genotoxic inconclusive, Rab9 prom act 2.8µM, FLuc modulator 12µM, ELG1 repair inh inconclusive, NPC1 promoter act 3.5µM (no result: SMN2 splice enh)
COc1ccc2nc(-c3ccccc3)cc(OC)c2c1	ELG1 genotoxic inconclusive, FLuc modulator 12µM, ELG1 repair inh inconclusive, SMN2 splice enh inconclusive
CCn1c(SCC(=O)c2ccc(Cl)cc2)nnc1C(C)C	ELG1 genotoxic inconclusive, Rab9 prom act inconclusive, FLuc modulator 19µM, ELG1 repair inh inconclusive, NPC1 promoter act inconclusive
CCCOc1ccc(CNC(=O)C2CCCN(c3nc4c(C)cc(C)cc4s3)C2)cc1 (centres undefined)	none (no result: ELG1 genotoxic, Rab9 prom act, ELG1 repair inh, NPC1 promoter act)
CCOC(=O)c1sc2nc(C)nc(N3CCN(S(=O)(=O)c4ccccc4)CC3)c2c1C	ELG1 repair inh 23µM (no result: Rab9 prom act, FLuc modulator, NPC1 promoter act, SMN2 splice enh)
Cc1ccc(NC(=O)/C(C#N)=C/c2ccc(-c3ccc(Cl)c(C(=O)O)c3)o2)cc1C	FLuc modulator 3.8µM (no result: ELG1 genotoxic, Rab9 prom act, ELG1 repair inh, NPC1 promoter act)
N#Cc1c(-n2ncnc2-c2ccccc2C(F)(F)F)sc2c1CCCCC2	FLuc modulator 0.24µM (no result: ELG1 genotoxic, Rab9 prom act, ELG1 repair inh, NPC1 promoter act)
O=C(O)/C=C\C(=O)Nc1cccc2c1-c1ccccc1C2=O	none (no result: ELG1 genotoxic, Rab9 prom act, FLuc modulator, ELG1 repair inh, NPC1 promoter act)
C=CCNc1oc(-c2ccc(Cl)cc2)nc1C#N	ELG1 repair inh inconclusive (no result: Rab9 prom act, FLuc modulator, NPC1 promoter act, SMN2 splice enh)
COCCn1cnc2c(c1=O)c1nc3ccccc3nc1n2/N=C/c1ccco1	none (no result: SMN2 splice enh)
Cc1ccc2ncccc2c1	none
CC(C)CCNC(=O)c1cnc2sc(N3CCCCC3)nn2c1=O	none (no result: ELG1 genotoxic, Rab9 prom act, ELG1 repair inh, NPC1 promoter act, SMN2 splice enh)
Cc1ccc(C(C)C)c(OCC(=O)Nc2cc(-c3nc4ccccc4[nH]3)ccc2C)c1	none (no result: ELG1 genotoxic, Rab9 prom act, ELG1 repair inh, NPC1 promoter act)
Cn1c(=O)[nH]c(=O)c2c1nc(CN1CCN(c3cccc(Cl)c3)CC1)n2CCCc1ccccc1	ELG1 repair inh 9.2µM

Screening data deposited in PubChem by National Center for Advancing Translational Sciences (NCATS).
